Test results: ChEMBL document CHEMBL1201862, “PubChem BioAssay data set” (2004)
Results with a measured potency or affinity are listed apart. Only a part of the results of these assays is listed, not drawn at random.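 Grown in 96-well plates, cells were treated for 48 hours with each compound at five concentrations. Insufficient inhibition: endpoint recorded as highest concentration tested. The concentration for 50% growth inhibition is given as GI50.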

Columns and labels:
Test in all cases: NCI tumour cell line growth inhibition, 48 h
[1] = tested on: DLD-1
[2] = tested on: DMS-273
[3] = tested on: HOP-18
[4] = tested on: KM-20L2
[5] = tested on: LXFL 529
[6] = tested on: RXF 631
[7] = tested on: SNB-78
[8] = tested on: XF498

Substance	GI50 [1] [µM]	GI50 [2] [µM]	GI50 [3] [µM]	GI50 [4] [µM]	GI50 [5] [µM]	GI50 [6] [µM]	GI50 [7] [µM]	GI50 [8] [µM]
mu-(1,7-nanodiamine-N,N')bis-(cis-aminedichloroplatimum (II)), CHEMBL2146215	36.2	4.54	84.1	35.9	46.2	47.2	48.8	–
[Bis(aminomethyl)dimethylsilane]tetrachloroplatinum(IV), CHEMBL2146190	12.8	1.02	–	3.58	14.2	34.9	3.22	2.9
[Bis(aminomethyl)pentamethylenesilane]dichloropaltinum(II), CHEMBL2146202	31.1	–	37.7	12.2	12.9	18.4	–	11.5
CISPLATIN, CHEMBL11359	6.03	–	7.71	7.48	4.83	–	1.49	–
[Bis(aminomethyl)tetramethylenesilane]tetrachloropaltinum(IV), CHEMBL2146189	11.8	–	24.3	2.99	12.2	7.26	–	3.56
[Bis(aminomethyl)ethylmethylsilane]tetrachloroplatinum(IV), CHEMBL2146192	–	0.587	–	–	6.22	14.3	3.35	4.22
[Bis(aminomethyl)dimethylsilane]dichloroplatinum (II), CHEMBL2146201	–	5.62	–	–	44.2	> 100	16.7	17.2
cis-Bis[[(trimethylsilyl)methyl]amino]tetrachloroplatinum(IV), CHEMBL2146191	–	12.1	–	–	2.15	3.41	7.36	11
[Bis(aminomethyl)diethylsilane]tetrachloroplatinum(IV), CHEMBL2146203	8.65	–	13	1.45	4.34	4.21	–	2.77
[Bis(aminomethyl)tetramethylenesilane]dichloropaltinum(II), CHEMBL2146205	39.1	14.6	43.5	24.4	27.4	49.3	–	28
[Bis(aminomethyl)pentamethylenesilane]tetrachloropaltinum(IV), CHEMBL2146204	4.58	–	42.6	3.14	4.97	4.63	–	2.86
